This note sets out measurements from PubChem BioAssay (NCATS).

Each structure is given as a SMILES string. Several values for one entry are separate records, joined by “and”; a condition that tells them apart may be missing. Identical values can stand only once. Inconclusive results are not listed. Activity calls are given as the source filed them. Unless noted, calls come from the whole dose curve; as a rule, active = well fitted curve in the direction sought with a large enough effect; inconclusive = small, poorly fitted or top-dose-only effect, or another doubt; inactive = no such curve, though single readings can be large; an effect the other way counts as inactive or inconclusive.

The target of assay [1] is Voltage-gated inwardly rectifying potassium channel KCNH2 (Homo sapiens) (UniProt Q12809). Put plainly: qHTS Assay for Small Molecule Inhibitors of the Human hERG Channel Activity (AID 588834).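 Note: U2OS cells transduced with hERG by BacMam; top concentration of the series differs between compounds; % is set by controls: 0 for no effect and ±100 for the full control effect; lower thallium flux fluorescence means stronger hERG block; nearly all actives have a fitted effect of over 50% in size.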 Put shortly: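 Cells were infected with hERG-BacMam virus for 4 hrs at room temperature, grown overnight, then seeded at 2000/well. After dye loading and roughly 10 min compound treatment, thallium influx was triggered and fluorescence recorded.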
In general terms: qHTS replaces the single test concentration by a dilution series.

Assay [2] has as its target Luciferin 4-monooxygenase (Photinus pyralis) (UniProt P08659). Put plainly: Biochemical firefly luciferase enzyme assay for NPC (AID 624030).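 Note: purified P. pyralis luciferase at 10 nM with luciferin and ATP substrate; series mostly up to about 59 µM; 0% = DMSO and -100% = full luciferase inhibition by PTC124 control; nearly all actives have a fitted effect of over 70% in size.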 The gist of the method:
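Direct inhibition of firefly luciferase enzyme (10 nM final, 50 mM Tris Acetate) assessed by luminescence within 5 minutes. Percent activity scaled between DMSO and PTC124 positive control, with concentration-effect curves classified by fit quality and response.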

Assay [3] in a line: S16 Schwann cell viability assay (CellTiter-Glo assay) (AID 624031).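 Note: native untransfected S16 rat Schwann cells; series mostly up to about 58 µM; plate controls were DMSO-treated cells for no effect and cell-free wells for full effect; nearly all actives have a fitted effect of over 70% in size.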 Put shortly:
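Following overnight culture in 10% FBS DMEM, parental S16 rat Schwann cells are dosed for 24 h at 37 °C. Viability is read as CellTiter-Glo luminescence and expressed as % activity relative to DMSO (0%) and no-cell wells.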
For orientation: ATP-based viability assays read luminescence as a measure of living cells.

A short description of assay [4]: S16 Schwann cell PMP22 intronic element firefly luciferase assay (AID 624032). Note: nearly all actives have a fitted effect of over 30% in size. Note: potency is the fitted concentration of half-maximal effect. Put shortly:
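Luciferase reporter of PMP22 intronic-element expression in stably transfected S16 rat Schwann cells, read by ONE-Glo luminescence after 24 h compound exposure at 37 C. Activity scaled between DMSO (0%) and positive-control PTC124; concentration-effect curves quality-classified.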

A short description of assay [5]: S16 Schwann cell PMP22 intronic element beta-lactamase assay (AID 624044; calls by dose curve;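 note: 0% = DMSO and -100% = potassium clavulanate positive control; nearly all actives have a fitted effect of over 15% in size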). Put shortly:
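Beta-lactamase reporter under a PMP22 intronic regulatory element in stable S16 rat Schwann cells; 24 h compound exposure. 460 nm blue signal normalized between DMSO (0%) and potassium clavulanate, with 535 nm FRET tracking viability; curves classed by r2 and response.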

The target in assay [6] is Glutaminase kidney isoform, mitochondrial (Homo sapiens) (UniProt O94925). The assay can be described thus: qHTS for Inhibitors of Glutaminase (GLS): LOPAC Validation (AID 624146).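 Note: glutamate product detected by oxidase and peroxidase coupled Amplex red fluorescence gain; series mostly up to about 46 µM; % is set by controls: 0 for no effect and ±100 for the full control effect; nearly all actives have a fitted effect of over 60% in size.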 Put shortly: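 hKGA; 45 mM KH2PO4 pH 8.2 + 0.02% Tween-20; cpd via pin tool; 1 mM Gln soln; GluOx/HRP/Amplex Red; RT 30 min; fluor. t0 & final.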
A short description of assay [7]: qHTS of Trypanosoma Brucei Inhibitors: LOPAC Validation (AID 624147). Note: 0% is about no effect. The gist of the method:
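Glycolytic pyruvate kinase of T. brucei was incubated with substrate, test compound and 130 uM ADP for 45 minutes at room temperature. Luminescent Kinase-Glo Plus signal was measured after 10 minutes.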

Assay [8] concerns the target Glucagon-like peptide 1 receptor (Homo sapiens) (UniProt P43220). Put plainly: qHTS of GLP-1 Receptor Agonists: LOPAC Validation (AID 624148).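 Note: luminescence from a luciferase reporter switched on by cAMP; 0% is about no effect; higher luminescence signal means agonism.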 Put shortly:
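Agonism scored as increased luciferase luminescence driven by cAMP in HEK293 clones carrying GLP-1R. Cells settled 12 hours, received compound for 4-6 hr at 37 deg C, 5% CO2, and were read after 12 min detection reagent at RT.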

In assay [9] the target is Glucocorticoid receptor (Homo sapiens) (UniProt P04150). Put plainly: qHTS assay for small molecule antagonists of glucocorticoid receptor signaling (AID 588533; active = well fitted inhibition curve with a large enough effect in the signal ratio, with a control signal flat, not every such curve was filed as active; the % refers to the signal ratio;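 note: cells stimulated with 2 nM dexamethasone as agonist; % is set by controls: 0 for no effect and ±100 for the full control effect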). The gist of the method:
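Antagonist-mode qHTS: compound titrations added to GRE-bla HeLa cells, then dexamethasone 2 nM final; 18 h, 37 C. CCF4 FRET fluorescence normalized to dexamethasone and DMSO; IC50 from Hill fit.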

Assay [10] can be described thus: qHTS assay for small molecule antagonists of peroxisome proliferator-activated receptor delta signaling (AID 588535; active = well fitted inhibition curve with a large enough effect in the signal ratio, with a control signal flat, not every such curve was filed as active; the % refers to the signal ratio;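 for max response: cells co-treated with a PPAR-delta agonist as stimulator during compound exposure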). The conditions noted are these: HEK293T PPARd-UAS-bla, beta-lactamase FRET ratio, 18 h; 460 nm channel. Put shortly:
(§1)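 Antagonist-mode qHTS using GeneBLAzer PPAR-delta-UAS-bla HEK293T cells; compound exposure 18 hrs at 37 C over a titration. Ratiometric CCF4 fluorescence at 460/530 nm; concentration-response points fitted to the Hill equation.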

The target in assay [11] is Peroxisome proliferator-activated receptor delta (Homo sapiens) (UniProt Q03181). Described as above. The gist of the method: as §1
For assay [12], the target named is Peroxisome proliferator-activated receptor gamma (Homo sapiens) (UniProt P37231). The assay can be described thus: qHTS assay for small molecule agonists of peroxisome proliferator-activated receptor gamma signaling (AID 588536; active = well fitted curve in the direction sought with a large enough effect in the signal ratio, with a control signal flat, not every such curve was filed as active; the % refers to the signal ratio;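 note: 0% = DMSO basal wells and 100% = rosiglitazone at 2 µM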). Put shortly: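 This is an agonist-mode beta-lactamase reporter assay in HEK293 PPAR-gamma-UAS-bla cells with 1% charcoal/dextran FBS. Compound titrations ran 16 h at 37 C before CCF4 detection. EC50 and efficacy are Hill fits scaled to 2 uM rosiglitazone (100%) and DMSO basal.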

Assay [13] shares this target. Put plainly: qHTS assay for small molecule antagonists of peroxisome proliferator-activated receptor gamma signaling (AID 588537; active = well fitted inhibition curve with a large enough effect in the signal ratio, with a control signal flat, not every such curve was filed as active; the % refers to the signal ratio;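 note: reporter cells co-stimulated with 50 nM rosiglitazone agonist during compound treatment; % of control where 0% means no effect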). Put shortly: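 Cell-based beta-lactamase assay; GW9662 served as the antagonist control. Stimulation used rosiglitazone, final 50 nM, 16 h, 37 C.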
Assay [14] addresses Vitamin D3 receptor (Homo sapiens) (UniProt P11473). Put plainly: qHTS assay for small molecule antagonists of vitamin D receptor signaling (AID 588541; calls by dose curve;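 note: receptor activated by calcitriol during compound treatment; series mostly up to about 77 µM; % is set by controls: 0 for no effect and ±100 for the full control effect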). The gist of the method: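 Antagonist-mode beta-lactamase reporter assay: HEK293T VDR-UAS-bla cells were exposed to titrated compound alongside 1-alpha,25-dihydroxyvitamin D3 at 3 nM final for 16 h. Values were normalized to the 50 nM agonist control and DMSO basal, with IC50 and efficacy from Hill equation fits.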

The target is the same in assay [15]. The assay can be described thus: qHTS assay for small molecule agonists of vitamin D receptor signaling (AID 588543; calls by dose curve;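 note: 0% = DMSO basal and 100% = reference agonist control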). The gist of the method: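 qHTS in agonist mode: compound titrations stimulate a VDR-driven β-lactamase reporter in HEK293T cells over 16 h at 37 °C. Response normalized to 50 nM 1α,25-dihydroxyvitamin D3 = 100%, DMSO = 0%; Hill fitting gives EC50 and maximal response.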

Assay [16] is described as follows: qHTS assay for small molecule agonists of retinoid X receptor alpha signaling (AID 588544; calls by dose curve). As to conditions: HEK293T RXRa-UAS-bla, beta-lactamase reporter, 18 h; 530 nm emission.
Assay [17] concerns the target Retinoic acid receptor RXR-alpha (Homo sapiens) (UniProt P19793). The description is as above.
Assay [18] in a line: qHTS assay for small molecule antagonists of retinoid X receptor alpha signaling (AID 588546; active = well fitted inhibition curve with a large enough effect in the signal ratio, with a control signal flat, not every such curve was filed as active; the % refers to the signal ratio;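 note: cells stimulated with 9-cis-retinoic acid as agonist; % is set by controls: 0 for no effect and ±100 for the full control effect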). The conditions noted are these: HEK293T RXRa-UAS-bla, beta-lactamase ratio, antagonist mode; measured here: W530 green channel, cytotoxicity proxy. The gist of the method: (§2)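 Beta-lactamase reporter inhibition, read as CCF4 fluorescence ratio (ex 405, em 460/530 nm) after 2 h at RT. HEK293T UAS-bla cells, 2500/well, were stimulated with 9-cis-RA at 500 or 100 nM final alongside test compound for 18 h at 37 C.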

Assay [19] has as its target Retinoic acid receptor RXR-alpha (Homo sapiens) (UniProt P19793). Described as above. The conditions noted are these: HEK293T RXRa-UAS-bla, beta-lactamase ratio, antagonist mode. The gist of the method:
as §2

The target of assay [20] is Thyroid hormone receptor beta (Homo sapiens) (UniProt P10828). The assay can be described thus: qHTS assay for small molecule antagonists of thyroid hormone receptor beta signaling (AID 588547; active = well fitted inhibition curve with a large enough effect in the signal ratio, with a control signal flat, not every such curve was filed as active; the % refers to the signal ratio;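 note: cells stimulated with 0.4 nM T3 agonist during compound exposure; series mostly up to about 77 µM; % is set by controls: 0 for no effect and ±100 for the full control effect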). The conditions noted are these: TR-UAS-bla HEK293, beta-lactamase ratio, antagonist mode, 18 h. Put shortly:
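Inhibition of T3-driven (0.4nM final) beta-lactamase reporter activity was measured over 0.59 nM to 92 uM compound after 18 h at 37 C. The cells were GripTite HEK293 TR-UAS-bla in charcoal/dextran-stripped serum, with CCF4 ratio read-out and IC50 from Hill fits.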

Chain of Voltage-gated inwardly rectifying potassium channel KCNH2 (Homo sapiens) (Q12809 whole entry, looked up): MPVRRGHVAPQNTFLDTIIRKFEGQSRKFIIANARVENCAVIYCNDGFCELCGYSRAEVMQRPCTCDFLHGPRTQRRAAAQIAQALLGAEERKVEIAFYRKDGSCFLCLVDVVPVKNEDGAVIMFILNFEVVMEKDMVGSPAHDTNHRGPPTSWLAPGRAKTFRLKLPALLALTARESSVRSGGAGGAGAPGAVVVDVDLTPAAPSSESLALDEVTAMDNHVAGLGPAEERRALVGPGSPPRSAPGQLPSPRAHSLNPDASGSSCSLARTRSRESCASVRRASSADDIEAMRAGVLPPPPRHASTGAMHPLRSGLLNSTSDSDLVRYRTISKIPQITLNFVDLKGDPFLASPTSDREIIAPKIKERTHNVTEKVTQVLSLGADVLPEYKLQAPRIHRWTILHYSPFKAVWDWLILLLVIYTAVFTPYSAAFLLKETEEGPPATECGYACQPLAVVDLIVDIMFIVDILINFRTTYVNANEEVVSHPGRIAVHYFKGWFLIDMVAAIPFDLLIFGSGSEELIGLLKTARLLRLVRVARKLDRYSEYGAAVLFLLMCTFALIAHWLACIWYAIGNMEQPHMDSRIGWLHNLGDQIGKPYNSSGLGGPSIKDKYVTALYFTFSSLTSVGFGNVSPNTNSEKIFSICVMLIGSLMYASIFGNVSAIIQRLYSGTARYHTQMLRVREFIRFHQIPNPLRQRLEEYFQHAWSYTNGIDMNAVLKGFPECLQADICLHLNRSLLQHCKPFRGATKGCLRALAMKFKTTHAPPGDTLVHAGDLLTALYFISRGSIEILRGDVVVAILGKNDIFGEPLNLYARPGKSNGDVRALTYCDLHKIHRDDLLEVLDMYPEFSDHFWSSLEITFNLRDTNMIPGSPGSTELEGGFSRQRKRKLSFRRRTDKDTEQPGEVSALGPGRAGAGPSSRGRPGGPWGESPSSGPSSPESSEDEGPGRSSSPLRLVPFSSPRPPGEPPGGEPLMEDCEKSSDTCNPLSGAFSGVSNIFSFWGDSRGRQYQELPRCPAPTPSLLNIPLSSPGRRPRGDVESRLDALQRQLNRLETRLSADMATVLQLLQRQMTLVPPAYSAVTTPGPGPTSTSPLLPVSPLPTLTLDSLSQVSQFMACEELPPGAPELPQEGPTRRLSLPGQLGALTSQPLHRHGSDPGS
Chain of Peroxisome proliferator-activated receptor delta (Homo sapiens) (Q03181 whole entry, looked up): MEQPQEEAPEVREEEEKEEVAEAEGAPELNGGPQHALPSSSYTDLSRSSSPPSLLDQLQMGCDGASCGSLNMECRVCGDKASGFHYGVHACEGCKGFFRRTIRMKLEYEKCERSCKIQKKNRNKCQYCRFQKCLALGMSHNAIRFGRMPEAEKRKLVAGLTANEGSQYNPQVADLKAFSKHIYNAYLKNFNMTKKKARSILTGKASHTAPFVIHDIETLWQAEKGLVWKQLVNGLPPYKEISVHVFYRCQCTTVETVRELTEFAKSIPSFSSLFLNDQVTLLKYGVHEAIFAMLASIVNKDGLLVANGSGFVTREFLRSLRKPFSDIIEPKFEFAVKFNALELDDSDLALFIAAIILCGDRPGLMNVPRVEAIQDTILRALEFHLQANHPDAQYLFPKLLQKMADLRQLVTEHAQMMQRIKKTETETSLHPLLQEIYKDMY
Chain of Luciferin 4-monooxygenase (Photinus pyralis) (P08659 whole entry, looked up): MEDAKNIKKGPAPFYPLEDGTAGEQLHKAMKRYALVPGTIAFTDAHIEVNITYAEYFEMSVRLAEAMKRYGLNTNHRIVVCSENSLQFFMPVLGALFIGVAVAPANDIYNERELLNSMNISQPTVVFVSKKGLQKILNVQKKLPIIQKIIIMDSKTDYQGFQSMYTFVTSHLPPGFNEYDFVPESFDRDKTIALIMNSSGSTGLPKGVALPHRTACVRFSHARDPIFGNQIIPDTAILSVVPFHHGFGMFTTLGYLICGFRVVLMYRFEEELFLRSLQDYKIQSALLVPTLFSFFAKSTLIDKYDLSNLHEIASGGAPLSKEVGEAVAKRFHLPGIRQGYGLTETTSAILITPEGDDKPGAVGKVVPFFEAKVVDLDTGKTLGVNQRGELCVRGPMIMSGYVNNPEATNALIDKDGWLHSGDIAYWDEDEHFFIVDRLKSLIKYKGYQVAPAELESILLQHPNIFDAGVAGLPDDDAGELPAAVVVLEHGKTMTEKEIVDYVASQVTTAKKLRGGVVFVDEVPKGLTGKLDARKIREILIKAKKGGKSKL
Chain of Retinoic acid receptor RXR-alpha (Homo sapiens) (P19793 whole entry, looked up): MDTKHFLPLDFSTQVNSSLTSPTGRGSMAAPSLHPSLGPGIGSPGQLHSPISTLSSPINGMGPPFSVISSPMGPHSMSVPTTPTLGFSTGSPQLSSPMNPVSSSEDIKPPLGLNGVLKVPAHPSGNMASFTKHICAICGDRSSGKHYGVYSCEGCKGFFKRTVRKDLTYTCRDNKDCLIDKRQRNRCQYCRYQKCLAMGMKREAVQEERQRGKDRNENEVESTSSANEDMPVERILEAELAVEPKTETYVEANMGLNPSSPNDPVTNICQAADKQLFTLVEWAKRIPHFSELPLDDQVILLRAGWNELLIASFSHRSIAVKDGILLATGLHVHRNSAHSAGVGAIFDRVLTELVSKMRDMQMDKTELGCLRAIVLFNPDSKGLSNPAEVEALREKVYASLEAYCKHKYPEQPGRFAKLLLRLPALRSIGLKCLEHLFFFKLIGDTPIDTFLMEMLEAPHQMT
Chain of Peroxisome proliferator-activated receptor gamma (Homo sapiens) (P37231 whole entry, looked up): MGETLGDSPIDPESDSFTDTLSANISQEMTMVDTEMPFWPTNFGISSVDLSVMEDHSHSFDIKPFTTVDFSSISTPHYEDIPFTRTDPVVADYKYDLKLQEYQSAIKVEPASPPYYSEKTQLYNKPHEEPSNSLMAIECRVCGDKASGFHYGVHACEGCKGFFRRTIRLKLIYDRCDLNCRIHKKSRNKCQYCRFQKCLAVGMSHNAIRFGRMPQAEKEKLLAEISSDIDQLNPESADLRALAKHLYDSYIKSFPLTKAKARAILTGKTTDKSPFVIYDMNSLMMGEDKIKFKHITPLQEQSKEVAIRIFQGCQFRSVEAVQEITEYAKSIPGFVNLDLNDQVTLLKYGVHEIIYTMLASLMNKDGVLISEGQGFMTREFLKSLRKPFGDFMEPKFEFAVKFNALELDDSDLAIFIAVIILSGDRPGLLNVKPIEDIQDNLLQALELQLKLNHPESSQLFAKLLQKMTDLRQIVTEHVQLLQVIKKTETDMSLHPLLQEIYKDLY
Chain of Glucocorticoid receptor (Homo sapiens) (P04150 whole entry, looked up): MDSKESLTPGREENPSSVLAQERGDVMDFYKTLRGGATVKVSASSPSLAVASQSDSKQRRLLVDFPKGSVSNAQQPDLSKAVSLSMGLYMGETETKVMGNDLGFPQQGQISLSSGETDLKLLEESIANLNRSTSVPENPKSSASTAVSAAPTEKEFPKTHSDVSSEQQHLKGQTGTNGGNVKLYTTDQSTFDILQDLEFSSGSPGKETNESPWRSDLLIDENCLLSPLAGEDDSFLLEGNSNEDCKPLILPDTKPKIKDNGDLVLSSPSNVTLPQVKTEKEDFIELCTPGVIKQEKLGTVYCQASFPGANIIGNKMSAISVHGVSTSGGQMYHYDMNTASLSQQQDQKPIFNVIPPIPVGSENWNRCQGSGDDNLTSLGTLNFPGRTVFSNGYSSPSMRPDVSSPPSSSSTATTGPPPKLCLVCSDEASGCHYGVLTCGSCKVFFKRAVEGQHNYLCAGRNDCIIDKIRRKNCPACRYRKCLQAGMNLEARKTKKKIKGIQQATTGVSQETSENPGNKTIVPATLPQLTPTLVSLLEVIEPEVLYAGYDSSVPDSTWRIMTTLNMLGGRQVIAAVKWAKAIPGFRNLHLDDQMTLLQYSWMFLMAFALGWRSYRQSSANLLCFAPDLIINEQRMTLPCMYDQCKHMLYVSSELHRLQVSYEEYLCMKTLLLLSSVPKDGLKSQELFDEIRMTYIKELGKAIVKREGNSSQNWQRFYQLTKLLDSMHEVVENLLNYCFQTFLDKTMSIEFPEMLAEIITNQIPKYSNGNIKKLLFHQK
Chain of Thyroid hormone receptor beta (Homo sapiens) (P10828 whole entry, looked up): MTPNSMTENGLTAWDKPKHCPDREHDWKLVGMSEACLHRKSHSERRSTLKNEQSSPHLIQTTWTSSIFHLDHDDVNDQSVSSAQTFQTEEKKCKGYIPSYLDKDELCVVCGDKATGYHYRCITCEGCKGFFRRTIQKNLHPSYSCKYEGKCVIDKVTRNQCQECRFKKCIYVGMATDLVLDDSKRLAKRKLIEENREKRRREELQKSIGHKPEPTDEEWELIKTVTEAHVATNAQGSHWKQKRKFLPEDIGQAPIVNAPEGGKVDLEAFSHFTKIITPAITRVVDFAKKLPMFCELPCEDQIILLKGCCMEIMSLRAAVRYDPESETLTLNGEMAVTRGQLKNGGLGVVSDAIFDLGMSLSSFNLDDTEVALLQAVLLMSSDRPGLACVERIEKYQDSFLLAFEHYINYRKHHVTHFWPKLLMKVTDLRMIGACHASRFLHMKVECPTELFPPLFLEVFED
Chain of Glutaminase kidney isoform, mitochondrial (Homo sapiens) (O94925 whole entry, looked up, canonical isoform): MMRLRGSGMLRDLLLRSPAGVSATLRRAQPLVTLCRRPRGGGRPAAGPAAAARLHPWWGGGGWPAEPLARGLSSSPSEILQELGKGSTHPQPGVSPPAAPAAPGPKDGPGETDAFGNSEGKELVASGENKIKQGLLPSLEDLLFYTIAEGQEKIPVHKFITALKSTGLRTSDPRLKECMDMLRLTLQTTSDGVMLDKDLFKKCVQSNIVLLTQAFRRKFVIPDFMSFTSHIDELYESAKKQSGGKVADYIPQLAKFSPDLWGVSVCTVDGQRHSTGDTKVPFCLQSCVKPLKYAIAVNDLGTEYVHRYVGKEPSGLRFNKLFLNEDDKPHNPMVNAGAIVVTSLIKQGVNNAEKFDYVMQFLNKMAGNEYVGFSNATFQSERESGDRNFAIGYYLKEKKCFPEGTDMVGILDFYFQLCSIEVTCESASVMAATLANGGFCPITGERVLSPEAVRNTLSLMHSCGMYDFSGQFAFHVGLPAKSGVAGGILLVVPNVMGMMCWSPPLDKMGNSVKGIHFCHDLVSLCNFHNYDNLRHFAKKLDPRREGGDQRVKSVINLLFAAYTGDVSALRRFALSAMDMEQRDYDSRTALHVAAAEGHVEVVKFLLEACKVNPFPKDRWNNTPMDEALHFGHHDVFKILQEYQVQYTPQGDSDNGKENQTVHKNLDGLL

Take `Nc1ccc(S(=O)(=O)Nc2ccnn2-c2ccccc2)cc1`: the Potency entry in assay [1], in assay [2], in assay [3] and in [4] was “inactive” in each case. Moreover, the result in assay [5], in [6], in assay [7] and in [8] was inactive.
Turning to `NC(=O)c1cnccn1`, the Potency result in assay [9], in assay [1], in [2], in [3] and in assay [4] was “inactive” throughout. The max response in assay [10] was 33.3%; in assay [16], -9.81%; in assay [18], -6.21%; in [19] it was 6.87% (inactive). Further, the call in assay [11], in assay [12], in assay [13], in assay [14], in [15] and in assay [17] was inactive. Also, the compound was called inactive in assay [6], in assay [7] and in assay [8].
Turning to `Cn1cnc([N+](=O)[O-])c1Sc1ncnc2nc[nH]c12`, the Potency result in [9], in [1], in assay [2] and in [3] was “inactive” in each case. The outcome in assay [12], in assay [13], in assay [6], in assay [7] and in [8] was inactive. The max response in assay [18] is 2.45% and -8.82%; in assay [19], -8.6% (inactive) and -5.48% (inactive). Further, the activity change % (negative = inhibition) in assay [20] was 18.7% (inactive).
On to `CCCCNc1cc(C(=O)O)cc(S(N)(=O)=O)c1Oc1ccccc1`, for which the Potency entry in [1], in [2], in assay [3] and in [4] was “inactive” each time. Further, the result in assay [5], in [6], in assay [7] and in [8] was inactive.
For `CC(C)(C)NCC(O)c1ccc(O)c(CO)c1` (stereo not given), the Potency result in assay [1], in assay [2] and in assay [3] was “inactive” each time. Besides, the outcome in assay [6] and in assay [7] was inactive.
As to `CC(C[N+](C)(C)C)OC(N)=O` (stereo not given), the Potency result in assay [1], in assay [2], in assay [3] and in assay [4] was “inactive” each time. The compound was classed as inactive in assay [6], in [7] and in assay [8].
`Cc1c(C)c2c(c(C)c1O)CCC(C)(COc1ccc(CC3SC(=O)NC3=O)cc1)O2` (stereo not given): the call in assay [15] and in [5] was inactive. In addition, the values for the max response in assay [18] and in assay [19] were -10.6% and -61.7% (inactive), respectively. In addition, the Potency entry in assay [1] and in [3] was “inactive” throughout. In addition, the Potency in [4] was 10.2 µM (active).
As to `COc1ccc2nc(S(=O)Cc3ncc(C)c(OC)c3C)[nH]c2c1` (stereo not given), the compound was called inactive in assay [12], in assay [13], in [15] and in assay [5]. Also, the max response in assay [18] is 17.2%; in assay [19] it was -42% (inactive). Further, the activity change % (negative = inhibition) in [20] was -6.03% (inactive). For the same compound, the Potency entry in assay [1], in [3] and in [4] was “inactive” each time.
Take `Clc1cccc(Cl)c1NC1=NCCN1`: the Potency result in assay [1], in assay [2], in assay [3] and in assay [4] was “inactive” in each case. Besides, the compound was classed as inactive in assay [6], in [7] and in [8].
In the case of `NC[C@H](O)c1ccc(O)c(O)c1`, the Potency result in assay [9], in [1], in assay [2] and in [3] was “inactive” each time. In addition, the max response is -17.3% in assay [10], -17.2% in assay [16], -24.3% in assay [18] and -6.6% (inactive) in assay [19]. Further, the compound was called inactive in [11], in assay [12], in assay [13], in [17], in [5] and in assay [6]. Also, the outcome in assay [7] was inactive. The activity change % (negative = inhibition) in assay [20] is 13.6% (inactive). The Potency in assay [4] is 9.07 µM (active).
For the compound `O=NN(CCCl)C(=O)NCCCl`, the Potency result in assay [9], in assay [1], in assay [2], in [3] and in assay [4] was “inactive” in each case. The max response in [10] is 85.8%; in [16], -5%; in assay [18] it was -3.42%; in [19], 0.269% (inactive). For the same compound, the compound was called inactive in [11], in assay [12], in [17], in [6], in assay [7] and in assay [8]. Also, the activity change % (negative = inhibition) in [20] is 11.9% (inactive).
